MITF inh – human MITF inhibition, primary screen. AlphaScreen MITF homodimerization, bead proximity signal. inhibition, % at 2.6 µM. hit rate 0.91% among 650,000; in the data active means inhibition above about 50%
FBW7 activator – human FBW7 E3 ligase activation, primary screen; AlphaScreen FBW7–phospho-cyclin E peptide binding, activator screen; normalized activity (activation), % at 26.1 µM; hit rate 0.13% among 650,000; in the data active means normalized activity above about 1.9%;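 further: purified mutant Fbw7 with reduced substrate affinity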
GPR151 ag – activators of human GPR151; Q8TDV0; PathHunter beta-arrestin GPR151 cells, luminescence; activation, % at 11.2 µM; hit rate 1% among 650,000; in the data active means activation above about 4.9%
Target sequence (Q8TDV0 whole entry, looked up): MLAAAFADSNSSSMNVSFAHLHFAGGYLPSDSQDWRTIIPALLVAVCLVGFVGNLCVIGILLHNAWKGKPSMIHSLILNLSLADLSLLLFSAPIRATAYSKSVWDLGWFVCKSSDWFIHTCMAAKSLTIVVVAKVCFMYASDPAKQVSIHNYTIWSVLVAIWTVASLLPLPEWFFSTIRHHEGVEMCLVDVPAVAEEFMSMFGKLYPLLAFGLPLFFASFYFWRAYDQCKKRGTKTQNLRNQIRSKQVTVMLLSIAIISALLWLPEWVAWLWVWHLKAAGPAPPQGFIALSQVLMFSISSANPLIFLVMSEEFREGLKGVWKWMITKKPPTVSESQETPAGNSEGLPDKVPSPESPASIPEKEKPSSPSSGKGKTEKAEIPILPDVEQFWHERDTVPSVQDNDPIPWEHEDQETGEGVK
TEAD-YAP inh – TEAD-YAP interaction inhibition; inhibition, % at 9.12 µM; HEK-TIYL cells, TEAD-Gal4/YAP UAS-luciferase luminescence; AID 1259422; hit rate 1.4% among 640,000; in the data active means inhibition above about 32%
Each line names hits and unclear results; the compound was inactive in the other large screens. Compounds with a hit are over-represented: about 3.4% of the library has one in this group of screens.

NC1=NC(=O)/C(=C/c2cn[nH]c2-c2ccccc2)S1	none
CCCCNC(=O)c1cc(-c2cccc(OC)c2)on1	none
O=C1CCCCC(=O)N(c2ccccc2)c2ccccc21	none
COc1ccc(-c2cnn3ccc(NCCO)nc23)cc1OC	TEAD-YAP inh 57.1
CC1CCN(S(=O)(=O)c2ccc(F)c(C(=O)Nc3ccc(F)cc3)c2)CC1	none
CCOC(=O)c1c(C)oc2cc(C)c(NS(=O)(=O)c3cccs3)cc12	TEAD-YAP inh 46
CCSC1=NCCN1S(=O)(=O)c1ccc2ccccc2c1	none
CCOc1ccc(S(=O)(=O)Nc2ccc(C(=O)OC)cc2)cc1	none
COc1ccccc1N1CCN(C(=O)c2cc(Br)cc(Br)c2)CC1	TEAD-YAP inh 58
CCSCCOC(=O)C1=C(C)NC2=C(C(=O)C(C(=O)OC)C(C)C2)C1c1c(F)cccc1Cl (configuration not stated)	FBW7 activator 1.9
CCCN1CCC2(CC1)NC(=O)N(CC(=O)NCCc1ccc(OC)c(OC)c1)C2=O	FBW7 activator 2.7
c1ccc2c(c1)ncn2CNn1cnnc1	none
Cc1nc(C)n(-c2ccc(Nc3nccc(-c4cccc(-n5cccn5)c4)n3)cc2)n1	none
Cc1ccc(CN2C(=O)C(=O)c3cc([N+](=O)[O-])ccc32)cc1	TEAD-YAP inh 66
CC(=O)Nc1nc(-c2ccc(Cl)cc2Cl)cs1	TEAD-YAP inh 50
COc1cccc(NC(=O)CSC2=C(C#N)C(c3cccs3)CC(=O)N2)c1 (configuration not stated)	TEAD-YAP inh 39.6
CC(=O)c1cccc(-c2nc(NCc3ccccc3)c3ncn(C(C)C)c3n2)c1	none
CCCc1cc(=O)[nH]c(-n2nc(C)cc2NC(=O)c2cccc(Cl)c2)n1	FBW7 activator 2.4
O=C1CCCN1CCCNc1nc(Nc2nccc3ccccc23)nc2c1ncn2-c1ccsc1	TEAD-YAP inh 59
N#C/C(=C(/O)COc1ccccc1)c1nnc2n1CCCCC2	none
CCOCCCn1c(=S)[nH]c2cc(C(=O)N3CCN(Cc4ccc5c(c4)OCO5)CC3)ccc2c1=O	TEAD-YAP inh 43
CCOc1ccc(-c2cc(C(=O)N/N=C(\C)c3cccc(OC)c3)[nH]n2)cc1	TEAD-YAP inh 52
CCN1/C(=C/c2ccc3cc(C)ccc3[n+]2CC)Sc2c(C)cc(C)cc21	TEAD-YAP inh 73
COc1ccccc1NC(=O)Cc1noc(CSc2nnc(-c3ccccc3)o2)n1	FBW7 activator 4.5
COc1ccc(NS(=O)(=O)c2ccc3c(c2)NC(=O)C(C)C(=O)N3)cc1OC (configuration not stated)	none
CN(Cc1ccccc1)C(=O)c1ccc2c(=O)n(-c3ccccc3)c(SCc3nc4ccccc4[nH]3)nc2c1	none
Cc1ccn2cc(-c3cccc(NC(=O)c4ccccc4)c3)nc2c1	none
COc1ccc(CC(=O)NC(=S)Nc2ccc([N+](=O)[O-])cc2)cc1	none
O=C1CCCN1CCCNc1nc(Nc2cccnc2)nc2c1ncn2-c1ccsc1	TEAD-YAP inh 47
CCc1c(C(=O)N2CCN(c3cccc(OC)c3)CC2)[nH]c(C)c1C(C)=O	TEAD-YAP inh 54.5
Cc1cc(C)cc(C(=O)Nc2c3c(nn2-c2ccc(F)cc2)CSC3)c1	none
Nc1c(C(=O)N2CCCCC2)sc2nc(-c3cccs3)cc(C(F)(F)F)c12	FBW7 activator 4.1
CCCCC(=O)NC(c1ccc(N(C)C)cc1)c1ccc2cccnc2c1O (configuration not stated)	TEAD-YAP inh 75
CC(C)[C@H](NC(=O)c1ccccc1F)C(=O)Nc1ccc2c(c1)OCO2	none
COc1ccc(C(=O)c2ccc(Cl)c([N+](=O)[O-])c2)cc1	TEAD-YAP inh 62
CC(C)(C)C(=O)Nc1ccc(C(=O)Nc2ccc(C(=O)O)cc2)cc1	none
Cc1nc2ccccc2c(=O)n1NCc1ccc(Br)s1	none
Nc1nonc1C(=O)OCC(=O)Nc1ccccc1[N+](=O)[O-]	none
c1ccc(Nc2nc3nonc3nc2N2CCCCCC2)cc1	TEAD-YAP inh 37
CCc1cc(NCc2ccco2)n2nc3nc(C)cc(C)c3c2n1	FBW7 activator 251.6
O=C(COc1ccccc1)NC(=S)Nc1ccc(Cl)cn1	none
CCOc1ccc(S(=O)(=O)N2CCCc3ccccc32)c2cccnc12	TEAD-YAP inh 48.5
CCOC(=O)c1c(C)oc2c(Cl)cc(NS(=O)(=O)c3ccc(OCC)cc3)cc12	TEAD-YAP inh 56
Cc1ccc2nc3c(cc(C(N)=O)c(=N)n3CCc3ccccc3)c(=O)n2c1	TEAD-YAP inh 39.5
c1cncc(CNc2nc(NCCN3CCOCC3)c3ncn(-c4ccsc4)c3n2)c1	none
CCOC(=O)CN(C(=O)CCl)c1ccc(F)cc1	TEAD-YAP inh 77
C#CCOc1c(Br)cc(C2C3=C(CCCC3=O)NC3=C2C(=O)CCC3)cc1OCC	none
CCOc1cc(/C=C2\SC(N)=NC2=O)ccc1OC(=O)c1cccs1	TEAD-YAP inh 35
O=S(=O)(NCC1CCCO1)c1ccc(Oc2ccc(S(=O)(=O)NCC3CCCO3)cc2)cc1 (configuration not stated)	TEAD-YAP inh 59
CCOc1ccc(C(Nc2ccccn2)c2ccc3cccnc3c2O)cc1 (configuration not stated)	TEAD-YAP inh 86
c1ccc(-n2cnc3c(NCCN4CCOCC4)nc(Nc4ccc(N5CCOCC5)cc4)nc32)cc1	TEAD-YAP inh 58.9
CCOC(=O)c1cnc2c(OC)cccc2c1Nc1ccc(OC)c(OC)c1	TEAD-YAP inh 45.0

Compound activity (PubChem BioAssay)
